We go through 40 molecules from PubChem BioAssay (NCI).

The panel holds about 83,000 compounds, 20% with a hit somewhere; the sample as a whole holds those more often.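 Single-concentration screen, 48 h exposure, 96-well plates. Endpoint: percent growth. Below 10 = active.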 Values without a mark were called inactive. Activity calls are given as the source filed them.

In this assay the test system is MDA-MB-468 breast. The assay is described as follows: NCI-60 one-dose screen, 48 h (100 = growth as untreated, 0 = no growth, -100 = all killed). Particulars: 10 µM unless noted.
For the molecule `O=C(/C=C/c1ccc(F)cc1)Nc1cccc2cccnc12`, the growth was -19.1% (active).

`C/C(=N\O)[C@@H]1CC[C@]2(CO)CC[C@]3(C)[C@H](CC[C@@H]4[C@@]5(C)CCCNC(C)(C)[C@@H]5CC[C@]43C)[C@@H]12`: the growth is 74.6%.

For `O=C1CCC(N2Cc3c(C#CCCCNC(=O)c4cc5c(o4)C(=O)c4ccccc4C5=O)cccc3C2=O)C(=O)N1` (stereo not given), the growth is -47.1% (active). The figure for `CC(C)(Cl)CCC1=C(Cl)C(=O)c2ccccc2C1=O` is -43.5% (active). Turning to `COc1cccc(Nc2ncnc3cc(NC(=O)CCl)ccc23)c1`, the growth is -56% (active). `CCN(CCNc1cc(OC)cc2cccnc12)CCc1ccccc1`: the growth is -25.4% (active).

Turning to `C#CC#CC#CC#CC#CC#CC#CC#CCC1OC[C@H](COC(=O)O[C@@H](C(=O)O[C@H]2C[C@@]3(O)[C@@H](OC(=O)c4ccccc4)[C@@H]4[C@]5(OC(C)=O)CO[C@@H]5C[C@H](O)[C@@]4(C)C(=O)[C@H](OC(C)=O)C(=C2C)C3(C)C)[C@@H](NC(=O)c2ccccc2)c2ccccc2)O1` (stereo not given in full), the growth is 8.69% (active). For the molecule `NC(=O)c1cccc(-c2ccccc2N2CCCCC2)c1`, the growth is 94.2%. As for `C=C1C(=O)O[C@H]2[C@H]1CC/C(COC(=O)/C=C\C(=O)NCc1ccc(Cn3c(=O)sn(CCCCC)c3=O)cc1)=C\CC[C@@]1(C)O[C@@H]21`, the growth is 47%. For `O=c1oc2ccc(I)cc2c(=O)n1-c1ccc(F)cc1F`, the growth is -8.85% (active).

As to `Cc1cc2nc3c4cc(Cl)ccc4n(CCN(C)C)c3nc2cc1C`, the growth is -42.1% (active). As for `O=C(/C=C/C12c3ccccc3C(c3ccccc31)C1C(=O)NC(=O)C12)c1cccs1` (stereo not given), the growth is 45.8%. On to `Nc1ccc(C(=O)CSc2nc3ccccc3[nH]2)cc1`, for which the growth is 93.2%.

`O=C(Cc1ccccc1)Nc1nc(O)c(/C=C2\C(=O)C=Cc3ccccc32)s1`: the growth was 95.9%. As for `COc1ccc(/C=C/C(c2cc(OC)c(OC)c(OC)c2)n2ccnc2)cc1O` (stereo not given), the growth is 40.6%. The figure for `Nc1n[nH]c2ccc([C@@H]3Nc4ccc5cn[nH]c5c4[C@H]4C5CCC(C5)[C@@H]34)cc12` (stereo not given in full) is -6.84% (active). `O=C(OC(OC(=O)c1cc(Cl)cc(Cl)c1)c1cccc2ccccc12)c1ccccc1` (stereo not given): the growth was 111%. As to `O=C(Nc1ccc(F)cc1F)c1cc(Br)ccc1O`, the growth is -19.6% (active).

`O=C1OC(=O)C2C1C1(Cl)C(Cl)=C(Cl)C2(Cl)C2C(=O)OC(=O)C21` (stereo not given): the growth was 94.3%. As to `COc1ccc(N=C2NN=C(c3c[nH]c4ccccc34)CS2)cc1OC`, the growth was 10.5%. For `N[C@@H](Cc1cn(-c2c3ccccc3nc3ccccc23)nn1)C(=O)O`, the growth was 96.8%. Turning to `CN(C)c1nc(N)nc(Cn2c(-c3nonc3N)nc3ccccc32)n1`, the growth was 23.2%. On to `Cc1cc(O)c2c(c1)C(=O)C(c1c(C)cc3c(c1O)C(=O)C=CC3=O)=CC2=O`, for which the growth was 53.2%. Turning to `c1ccc(-c2nc(N3CCOCC3)c3c4c(sc3n2)CCCCCC4)nc1`, the growth is 57.4%.

As to `O=C(/C(=C/c1ccc([N+](=O)[O-])cc1)SCc1ccc(Cl)cc1)c1ccc(F)cc1`, the growth was 77.2%. With `CC(C)(C)c1nn(-c2ccccc2)c2c1COCN2Cc1ccc(Cl)cc1`, the growth is 89%.

Turning to `N#CC1C=CN(CC(N)=O)c2ccc3cccnc3c21` (stereo not given), the growth was 96.2%. The figure for `O=C(CSc1nc2ccccc2c(=O)n1-c1ccccc1)Nc1ccc(C(=O)/C=C/c2ccc(Cl)cc2)cc1` is 121%; for `Nc1nc2c(s1)CCc1c-2c(Br)n(Cc2ccccc2)c1Br` it is 33.4%; for `CNc1ncc2cc(-c3ccc(-c4ncccc4F)cc3Cl)c(=O)n(CC3OCC(N)CO3)c2n1` (stereo not given) it is 34.5%. `COc1cc(CO)cc2cc3ccccc3nc12`: the growth was 40.8%.

Turning to `CC[N+](CC)(CCOCCOCC[N+](CC)(CC)Cc1ccc([N+](=O)[O-])cc1)Cc1ccc([N+](=O)[O-])cc1`, the growth is 97.9%.

As to `COc1cccc(-c2nc3occn3c2-c2ccnc(NCCCNS(=O)(=O)c3cccc(F)c3)n2)c1`, the growth was 65.4%. The figure for `N#Cc1cc(-c2nc3ccccc3s2)c(=O)n(NS(=O)(=O)c2ccc(Cl)cc2)c1N` is 99.6%; for `Cc1ccc(O)c(Cc2ccccc2)c1` it is 101%. As to `COc1cc(/C=N/NC(=O)Cn2c(-c3ccc(C)o3)nc3ccccc32)ccc1OCc1ccccc1`, the growth was 76.6%. Turning to `CCN1C(=O)N(CC)C2C1NN=c1s/c(=C3\C(=O)N(CCc4ccccc4)c4ccccc43)c(=O)n12` (stereo not given), the growth was -11.3% (active). On to `CC(C)[C@H]1COC(=O)N1[C@@H]1C(=O)N([C@@H](CCC(=O)N2CCN(C3CCCC3)CC2)C(=O)N[C@@H]2CCCc3ccccc32)[C@@H]1/C=C/c1cccc(Cl)c1`, for which the growth is -11.4% (active). Take `CCCCNc1nc(NC(C)(C)C)nc(NC(C)(C)C)n1`: the growth was 78.5%. In the case of `COc1cccc(-c2nc3sccn3c2-c2ccnc(NCCNS(=O)(=O)c3ccccc3)n2)c1`, the growth is 67.4%.
